HEK cytotox: Cytotoxic Profiling in HEK 293 Cell Line of Diverse Libraries Using Quantitative High-Throughput Screening | Potency, µM (top dose mostly 115 µM), inactives show at the highest dose activity change, negative = cytotoxicity, usual class: inhibitors | 94,000 tested, 6.6% active | HEK 293 viability, ATP luminescence (CellTiter-Glo), 48-72 h | AID 1345083, 2018; note: % is set by controls: 0 for no effect and ±100 for the full control effect; nearly all actives have a fitted effect of over 60% in size
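250 HEK 293 cells/well; compound by pintool; incubated 48 or 72 hr at 37 degree Celsius; CellTiter-Glo added, 10 min RT, luminescence imaged.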
NPR1 antag: Natriuretic polypeptide receptor (hNpr1) antagonism - Primary qHTS. Atrial natriuretic peptide receptor 1 (Homo sapiens), P16066. Potency, µM (titrated, usually from 46.3 µM), without a hit: top-dose activity change, negative = inhibition, hits mostly inhibitors. AID 1347048, 2019. HEK293 hNpr1 GloSensor cGMP, ANP-stimulated luminescence. 76,000 tested, 1.6% active; calls by dose curve; note: % is set by controls: 0 for no effect and ±100 for the full control effect; nearly all actives have a fitted effect of over 60% in size
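Compound pre-incubated 30 min at room temperature on GloSensor-loaded HEK293 cells stably carrying hNpr1 and the pGS-40F cGMP biosensor. Stimulation uses hNppA at 0.1 nM final; luminescence is taken at baseline and 20 min post-agonist.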
GPT2 inh: Primary qHTS assay for inhibitors of Glutamate pyruvate transaminase 2 (GPT2); Alanine aminotransferase 2 (Homo sapiens), Q8TD30; Recombinant GPT2, coupled pyruvate oxidase/HRP Amplex Red fluorescence; Potency, µM (series often up to 57.7 µM), for inactives: at the top dose activity change, negative = inhibition, actives largely listed as inhibitors; 100,000 tested, 0.25% active; AID 1671188, 2021; note: % is set by controls: 0 for no effect and ±100 for the full control effect; nearly all actives have a fitted effect of over 60% in size
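Fluorescence read-out: pyruvate from GPT2 turnover coupled to pyruvate oxidase, HRP and Amplex Red (0.2mM ThPP, 0.2U/mL PO and HRP, 50uM Amplex final). Substrates 250uM a-KG, 2mM L-alanine; enzyme 10ng/uL; 30 min RT.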
FLuc inh-1: Firefly luciferase inhibition profiling of diverse chemical library using quantitative high-throughput screening; 76,000 tested, 2.5% active; Luciferin 4-monooxygenase (Photinus pyralis), P08659; AID 1347043, 2019; purified P. pyralis luciferase, luminescence, biochemical; Potency, µM (highest dose often 115 µM), most hits filed as inhibitors; note: % is set by controls: 0 for no effect and ±100 for the full control effect; nearly all actives have a fitted effect of over 65% in size
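Cell-free enzyme assay, 10nM P. pyralis luciferase, luciferin and ATP each at 10uM. Inhibition profiled over a 6-point titration, read as luminescence.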
3T3 cytotox: Cytotoxic Profiling in NIH 3T3 Cell Line of Diverse Libraries Using Quantitative High-Throughput Screening; NIH 3T3 viability, CellTiter-Glo ATP luminescence, 48-72 h; Potency, µM (highest dose often 96.7 µM), for inactives: top-dose activity change, negative = cytotoxicity, most hits filed as inhibitors; 94,000 tested, 4.3% active; note: % is set by controls: 0 for no effect and ±100 for the full control effect; nearly all actives have a fitted effect of over 55% in size
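Viability of NIH 3T3 cells after 48 or 72 hr compound treatment at 37 °C was assessed by CellTiter-Glo, with luminescence imaged following a 10 min room-temperature step.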
FLuc SDR no ATP: Firefly luciferase (FLuc-C-HiBiT) SDR gain of signal screen - without ATP. shares compounds with FLuc inh-1. 1,300 tested, 7.8% active. AID 1963318, 2024. Potency, µM (highest dose often 32.7 µM), inactives show at the top dose activation (signal gain), usual class: activators. Purified FLuc-C-HiBiT, Nano-Glo HiBiT luminescence, no ATP; note: nearly all actives have a fitted effect of over 55% in size
FLuc SDR ATP: Firefly luciferase (FLuc-C-HiBiT) SDR gain of signal screen - plus ATP; shares compounds with FLuc inh-1; purified FLuc-C-HiBiT + ATP, HiBiT complementation luminescence; Potency, µM (series often up to 32.7 µM), inactives show at the highest dose activation (gain of signal), most hits filed as activators; 1,300 tested, 8.7% active;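 note: signal reports ligand binding via conformational change of the enzyme rather than luciferase catalysis; % of control where 0% means no effect; nearly all actives have a fitted effect of over 55% in size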
FLuc inh-2: Firefly luciferase (FLuc-C-HiBiT) enzymatic inhibition screen - Functional assay; purified FLuc-C-HiBiT enzyme, luciferin luminescence; 1,300 tested, 42% active; shares compounds with FLuc inh-1; Potency, µM (doses to about 32.7 µM), without a hit: at the top dose activity change, negative = inhibition, hits mostly inhibitors; AID 1963320, 2024; note: % is set by controls: 0 for no effect and ±100 for the full control effect; nearly all actives have a fitted effect of over 70% in size
* marks the source's active call; other numbers are inactive results; i = inactive; ? = inconclusive; nt = not tested or not shown; [ ] = remark or other dose. In the library only some 10% were active in any assay of this set; here they are far more common. Unless noted, calls come from the whole dose curve; as a rule, active = well fitted curve in the direction sought with a large enough effect; inconclusive = small, poorly fitted or top-dose-only effect, or another doubt; inactive = no such curve, though single readings can be large; an effect the other way counts as inactive or inconclusive. Potency is the fitted concentration of half-maximal effect.

SMILES	HEK cytotox	NPR1 antag	GPT2 inh	FLuc inh-1	3T3 cytotox	FLuc SDR no ATP	FLuc SDR ATP	FLuc inh-2
COc1ccc(-c2nc3ccccc3s2)cc1NC(=O)COc1cccc(C)c1	nt	nt	nt	nt	nt	15%	8%	-13%
COc1ccc(C(=O)COC(=O)CCCC(=O)Nc2ccc(C(C)=O)cc2)cc1	nt	nt	nt	nt	nt	29%	19%	?
O=C(c1cc(-c2ccc(F)cc2)nc2ccccc12)N1CCC(c2nc(C3CCOCC3)no2)C1 (stereo not drawn)	?	-8%	-2%	10µM*	?	?	17%	?
COc1cccc(-c2cc3c(=O)n(CCNC(=O)C4CCN(C(C)=O)CC4)ccn3n2)c1	i	6%	i	14µM*	-5%	?	?	?
O=C(NCc1ccc(Cl)cc1)C1CCN(C(=O)c2ncn3c2COC(c2ccccc2)C3)CC1 (stereo not drawn)	-17%	-23%	?	8.9µM*	-7%	14%	?	3.9µM*
COC(=O)c1cccc(-c2noc(-c3ccccc3F)n2)c1	nt	nt	nt	nt	nt	22%	18%	?
COc1ccc(-c2cc3c(=O)n(CCNC(=O)c4c(F)cccc4F)ccn3n2)cc1	-28%	-21%	i	4µM*	-26%	?	?	5µM*
CSCC(=O)Nc1nn(-c2ccc(F)cc2)c2cccc(N3CCOCC3)c12	?	?	-21%	6.3µM*	?	23%	16%	?
CN1C(=O)CC(C(=O)O)C12CCN(C(=O)Nc1cccc(F)c1)CC2 (stereo not drawn)	0%	8%	i	i	i	nt	nt	nt
COc1ccc(C(=O)N[C@@H]2CN(Cc3cccc(OC)c3)CCC[C@H]2O)cc1	-26%[172 µM]	-2%[70.6 µM]	4%[88.5 µM]	i	-23%[174 µM]	nt	nt	nt
COc1ccccc1OCc1nc2ccccc2n1Cc1ccccc1	nt	nt	nt	nt	nt	15%	9%	?
CCC(=O)N1CCN(c2nc3c(s2)CC(C(=O)O)CC3)CC1 (stereo not drawn)	-4%	1%	i	13µM*	?	11%	?	?
O=C(NCc1ccco1)C1CCN(C(=O)c2ncn3c2COC(c2ccccc2)C3)CC1 (stereo not drawn)	1%	-21%	3%	5µM*	0%	15%	2.5µM*	2.5µM*
COc1ccc(-n2nc(C)c([C@@H]3C=C[C@@H](NC(=O)NCc4ccccc4)C3)c2C)cc1	?	8.9µM*	i	1.1µM*	?	?	19%[49.3 µM]	6.4µM*
CCCN(CC1CCOC1)C(=O)Nc1ccc(Br)cc1 (stereo not drawn)	-9%	-1%	i	i	-2%	nt	nt	nt
O=C(O)c1ccc(-c2noc(-c3ccc(Cl)cc3)n2)cc1	nt	nt	nt	nt	nt	?	1.4µM*	0.79µM*

From PubChem
